Experimental data from the supplement of paper PMC12350171.
Structures can show the parent of a compound that is named as a salt.

Tested on: Vibrio cholerae
Assay: growth AUC normalised to DMSO control (fraction of control); higher = less growth inhibition, active = hit call of the paper
Settings: 20 µM;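 active = AUC significantly below DMSO controls by Student t-fit with adjusted P under 0.01; inactive = not significantly reduced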
Outline: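 Three biological replicates were carried out, with OD578 read hourly for 24 h. Before inoculation at a starting OD578 of 0.01, pathogens were passaged anaerobically twice; plates were pre-reduced mGAM containing 20 μM compound and 1% DMSO, sealed with breathable membranes, and the Haemophilus parainfluenzae medium carried added hemin and NAD. Area under each growth curve was calculated by the trapezoidal rule up to the exponential-to-stationary transition and normalised to DMSO controls on the same plate.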

| Structure (SMILES) | growth AUC normalised to DMSO control |
| --- | --- |
| Nc1nc(=O)n([C@@H]2CS[C@H](CO)O2)cc1F [(-) Emtricitabine] | 0.993 (inactive) |
| CC(C(=O)O)c1ccc(C(=O)c2cccs2)cc1 (stereo not drawn) [Suprofen] | 1.05 (inactive) |
| OCCN1CCN(CCCN2c3ccccc3C=Cc3ccccc32)CC1 [Opipramol dihydrochloride] | 0.961 (inactive) |
| c1ccc(CC2=NCCN2)cc1 [Tolazoline hydrochloride] | 1.02 (inactive) |
| CC=C(C)C(=O)OC1C(OC(C)=O)C2(CO)C(O)CC3(C)C(=CCC4C5(C)CCC(OC6OC(C(=O)O)C(OC7OC(CO)C(O)C(O)C7O)C(O)C6OC6OC(CO)C(O)C(O)C6O)C(C)(CO)C5CCC43C)C2CC1(C)C (stereo not drawn) [Beta-Escin] | 0.995 (inactive) |
| N=C(N)N/N=C/c1c(Cl)cccc1Cl [Guanabenz acetate] | 1.03 (inactive) |
| CCN1CCC[C@H]1CNC(=O)c1c(OC)ccc(Br)c1OC [Remoxipride hydrochloride] | 1.03 (inactive) |
| C/C=C(/C(=C/C)c1ccc(O)cc1)c1ccc(O)cc1 [Dienestrol] | 0.969 (inactive) |
